The results in this text go back to PubChem BioAssay AID1851 (National Center for Advancing Translational Sciences (NCATS), 2009).

The whole screen tested about 16,000 compounds, of which about 5,700 (36%) were called active. About 24% were inconclusive and are not listed. The list shows a part of the results. A number with no mark means an inactive call. Calls come from the whole dose curve; as a rule, active = well fitted curve in the direction sought with a large enough effect; inconclusive = small, poorly fitted or top-dose-only effect, or effect the other way; inactive = no such curve, though single readings can be large or run the other way.
% is set by controls: 0 for no effect and ±100 for the full control effect.

Chain of Cytochrome P450 1A2 (Homo sapiens) (P05177 whole entry, looked up): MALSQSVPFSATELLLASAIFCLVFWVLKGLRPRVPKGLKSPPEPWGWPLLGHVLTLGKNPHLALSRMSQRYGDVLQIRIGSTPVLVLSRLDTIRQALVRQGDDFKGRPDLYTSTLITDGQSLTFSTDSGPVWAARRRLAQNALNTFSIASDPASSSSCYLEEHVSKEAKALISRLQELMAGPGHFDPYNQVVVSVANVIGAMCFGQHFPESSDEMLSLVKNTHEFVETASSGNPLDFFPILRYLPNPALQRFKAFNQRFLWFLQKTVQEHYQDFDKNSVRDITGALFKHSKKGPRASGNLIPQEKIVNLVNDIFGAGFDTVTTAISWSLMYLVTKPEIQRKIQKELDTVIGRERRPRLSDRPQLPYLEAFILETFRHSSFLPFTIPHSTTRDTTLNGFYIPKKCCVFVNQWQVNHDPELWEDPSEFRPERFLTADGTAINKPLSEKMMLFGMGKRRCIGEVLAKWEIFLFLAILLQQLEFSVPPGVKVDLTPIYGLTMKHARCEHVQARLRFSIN

In this experiment the target is Cytochrome P450 1A2 (Homo sapiens) (UniProt P05177). The experiment can be described thus: Cytochrome panel assay with activity outcomes. The note with it: recombinant CYP, pro-luciferin dealkylation, luminescence, p450-cyp1a2; series mostly up to 57.1 µM. On the procedure:
The P450 gene superfamily is involved in the metabolism and clearance of xenobiotics. This assay used various human CYP P450 isozymes to measure the dealkylation of various pro-luciferin substrates to luciferin. The luciferin is then measured by luminescence after the addition of a luciferase detection reagent. Pro-luciferin substrate concentration in the assay was equal to its KM for its CYP P450 isozyme. Inhibitors and some substrates limit the production of luciferin, and decrease measured luminescence.
NCGC Assay Protocol Summary:
1, Reagent, 2 uL, Isozyme and Pro-Luciferin
2, Library compounds, 23 nl, 40 uM to 0.24 nM dilution series
3, Controls, 23 nl, Isozyme specific inhibitor
4, Reagent, 2 uL, NADPH regeneration solution
5, Incubation time, 60 min, Isozyme specific temperature
6, Reagent, 4ul, Detection reagent
7, Incubation time, 20 min, Isozyme specific temperature
8, Detection, 1 sec, ViewLux luminescent read
The luciferase-based P450-GloTM Screening Systems were obtained from Promega (Madison, WI) for CYP 1A2 (V9770), CYP 2C9 (V9790), CYP2 C19 (V9880), CYP 2D6 (V9890), and CYP 3A4 Luciferin-PPXE (V9910) and were adapted for 1,536-well microplates and an automated protocol. The control compounds furafylline for 1A2 (F124), sulfaphenazole for CYP 2C9 (S0758), ketoconazole for CYP 2C19 (K1003), quinidine for 2D6 (Q3625), and ketoconazole for 3A4 (K1003) were purchased from Sigma Aldrich (St. Louis, MO). Recombinant P450 enzymes were obtained from baculovirus constructs expressed in insect cells (BD/Gentest).
Medium-binding white solid Kalypsys plates used. Mixtures kept on ice. 1A2: 10 nM 1A2, 100 uM Luc-ME, 100 mM KPO4; 2C9: 10 nM 2C9, 100 uM Luc-H, 25 mM KPO4; 2C19: 5 nM 2C19, 10 uM Luc-H EGE, 50 mM KPO4; 2D6: 5 nM 2D6, 30 uM Luc-ME EGE, 100 mM KPO4; 3A4: 10 nM, 25 uM Luc-PPXE. All amounts are reflected in their final concentration, working concentration is 2x.
NADPH regeneration solution: 1.3 mM NADP+, 3.3 mM glucose-6-phosphate, 3.3 mM MgCl2, 0.4 U/mL glucose-6-phosphate dehydrogenase for all isozymes, 200 mM KPO4 for 3A4. Mixture prepared at RT but kept on ice during automated run.
RT incubation in auxilliary plate hotel for 1A2, 2D6, and 3A4; 37C for 2C9 and 2C19.
Keywords: P450, CYP1A2, CYP2C19, CYP2C9, CYP2D6, CYP3A4, Luciferase, MLSMR, MLSCN, NIH Roadmap, qHTS, NCGC
Turning to `CCN1C[C@@]2(COC)CC[C@H](O)[C@@]34[C@@H]2C[C@@H]([C@@H]13)[C@]1(O)C[C@@H](OC)C2C[C@H]4[C@H]1[C@H]2OC(C)=O`, the AC50 – broadly, the midpoint of the concentration-response curve, whichever way the signal moves – is “inactive”.

For the compound `CCN(CC)c1ccc(/C=C2/C(=O)NC(=O)N(CC3CCCO3)C2=O)cc1` (stereo unspecified), the AC50 is 12.6 µM (active).

Turning to `CNC(C)(C)Cc1ccccc1`, the activity, negative = inhibition is -1.89% [at 25.6 µM].

On to `C[C@@]12CC[C@H](O)C[C@@H]1CC[C@H]1[C@@H]2C[C@@H](O)[C@]2(C)[C@@H](C3=CC(=O)OC3)CC[C@]12O`, for which the AC50 result is “inactive”.

Regarding `CN1CCc2cc3c(cc2[C@@H]1O)OCO3`, the AC50 entry was “inactive”.

Regarding `CCCCN1C(=O)C(C2c3ccccc3C(=O)N2Cc2ccccc2)C(=O)NC1=S` (stereo unspecified), the half-maximal activity concentration (AC50) is 12.6 µM (active).

For `CC(C)(C)c1o[nH]c(=O)c1C[C@H](N)C(=O)O`, the AC50 result is “inactive”.

As for `NCC[Se][Se]CCN`, the AC50 was 3.16 µM (active).

For `C[C@]1(O)CC[C@H]2[C@@H]3[C@@H](O)CC4=CC(=O)CC[C@@]4(C)[C@H]3CC[C@]21C`, the activity, negative = inhibition is 1.44% [at 2.29 µM].

In the case of `CCCCn1c(N)c(C(=O)NCc2cccs2)c2nc3ccccc3nc21`, the AC50 was 2.82 µM (active).

Take `OC1(c2ccc(F)cc2)CCNC1` (stereo unspecified): the AC50 entry is “inactive”.

For `N[C@H](CCl)C(=O)O`, the AC50 entry is “inactive”.

With `OCc1cnc[nH]1`, the AC50 result was “inactive”.

As to `CCN(CC)CCO[C@H]1CC[C@@]2(C)C(=CC[C@@H]3[C@H]2CC[C@]2(C)C(=O)CC[C@H]32)C1`, the AC50 entry was “inactive”.

Turning to `CCCCn1c(O)c(C(CC)=NCc2ccc(F)cc2)c(=O)[nH]c1=O`, the AC50 is 8.91 µM (active).

`CCOP(=O)(OCC)C(NC(=O)C(Cl)Cl)C(Cl)(Cl)Cl` (stereo unspecified): the AC50 result was “inactive”.

As for `CC(C)(C)C(=O)CP(=O)(O)O`, the activity, negative = inhibition was -9.4% [at 11.4 µM].

Consider `C[C@]12N[C@H](Cc3ccccc31)c1ccccc12`, for which the AC50 result is “inactive”.

`C[C@@H]1O[C@@H](O[C@H]2C[C@@H](O)[C@]3(CO)[C@@H]4[C@@H](O)C[C@]5(C)[C@H]([C@@H]6COC(=O)C6)CC[C@@]5(O)[C@H]4CC[C@@]3(O)C2)[C@H](O)[C@H](O)[C@@H]1O`: the AC50 result is “inactive”.

As for `CCCN(CCC)[C@@H]1CCc2cccc(O)c2C1`, the AC50 result is “inactive”.

With `CCN(CC)C(=O)N[C@@H]1C[C@H]2c3cccc4[nH]cc(c34)C[C@@H]2N(C)C1`, the AC50 result was “inactive”.

Regarding `CN1C(=O)C(C2c3ccccc3C(=O)N2Cc2ccc([N+](=O)[O-])cc2)C(=O)N(C)C1=O` (stereo unspecified), the AC50 entry is “inactive”.

On to `COc1c2c(cc3c1OCO3)CCN(C)C2`, for which the AC50 is 2 µM (active).

As to `C[N+]1(C)[C@@H]2CC[C@H]1CC(OC(=O)[C@@H](CO)c1ccccc1)C2` (stereo partly specified), the AC50 result is “inactive”.

In the case of `O=S(=O)(O)/C(=C\c1ccccc1)c1ccccc1` (tested in a mixture with another compound), the activity, negative = inhibition was -29% [at 2.29 µM].

In the case of `CC(C)c1c(CN(C)[C@@H](C)Cc2ccccc2)n(C)n(-c2ccccc2)c1=O`, the AC50 entry is “inactive”.

On to `C[N+](C)(C)CC#CCN1CCCC1=O`, for which the AC50 entry was “inactive”.

Regarding `Cn1ccnc1`, the AC50 result was “inactive”.

In the case of `NS(=O)(=O)C[C-]1C=C[CH]([Sb-]([Cl])([Cl])([Cl])([Cl])[Cl])C=C1.c1ccncc1` (stereo unspecified), the activity, negative = inhibition was -15.1% [at 11.4 µM].

With `CN1C(=O)CCS(=O)(=O)[C@H]1c1ccc(Cl)cc1`, the AC50 entry was “inactive”.

On to `O=C1C=C2C=C[C@H]3C[C@@]2(O1)[C@H]1CCCCN31`, for which the AC50 entry was “inactive”.

With `CC(C)(C)CC(=O)NC(=S)Nc1ccccc1C(F)(F)F`, the AC50 is 11.2 µM (active).

Take `CN1C(=O)CCS(=O)(=O)[C@@H]1c1ccc(Cl)cc1`: the activity, negative = inhibition was 18.2% [at 25.6 µM].

With `COc1cc2ccccc2c2cc([N+](=O)[O-])oc12`, the AC50 was 0.126 µM (active).

Turning to `c1ccc(N2CCC3(CCNCC3)CC2)nc1`, the AC50 result was “inactive”.

Turning to `C[C@H]1CC[C@@]2(NC1)O[C@@H]1C[C@H]3[C@@H]4CC=C5C[C@@H](O)CC[C@]5(C)[C@@H]4CC[C@]3(C)[C@@H]1[C@@H]2C`, the AC50 entry is “inactive”.

As to `Clc1ccc(C2=CCC[C@H]3CC[C@@H]2N3)cn1`, the concentration at half-maximal activity (AC50) was 15.8 µM (active).

Take `C[C@@]12CC[C@H](O)C[C@@H]1CC[C@H]1[C@H]2CC[C@@]2(C)[C@@H](C3=CC(=O)OC3)CC[C@]12O`: the activity, negative = inhibition was -0.912% [at 25.6 µM].

Turning to `CN(C)C(=O)Oc1cccc([N+](C)(C)C)c1`, the AC50 entry was “inactive”.

Consider `CC(C)[N+](C)(CCC(C(N)=O)(c1ccccc1)c1ccccc1)C(C)C`, for which the activity, negative = inhibition is -8.56% [at 25.6 µM].

Regarding `CCN1CCN(Cc2cc(OC)c(OC)cc2[N+](=O)[O-])CC1`, the AC50 entry is “inactive”.

As for `Oc1ccc2c3c1O[C@H]1c4oc5ccccc5c4C[C@]4(O)[C@H](C2)N(CC2CC2)CC[C@@]314`, the AC50 entry is “inactive”.

Regarding `O=C(O)CC[N+](=O)[O-]`, the AC50 result is “inactive”.

Turning to `CC[C@H](CO)NC(=O)[C@@H]1C=C2c3cccc4c3c(cn4C)C[C@@H]2N(C)C1`, the AC50 result is “inactive”.

`C[C@]1(C(=O)O)[C@@H]2CC[C@@H](O2)[C@@]1(C)C(=O)O`: the AC50 result was “inactive”.

With `Cc1cc(OCC(=O)OC(C)C)c2c3c(c(=O)oc2c1)CCCC3`, the concentration at half-maximal activity (AC50) was 3.55 µM (active).
